Source: PubChem
Most compounds without a hit are left out; they make up all but 2.1% or so of the library.
D2 ag-1 = Beta-Arrestin HTS for Positive Allosteric Modulators of the Human D2 Dopamine Receptor: Agonists; D(2) dopamine receptor (Homo sapiens), P14416; DiscoveRx PathHunter D2 beta-arrestin, luminescence, 90 min; 100% = 57 uM dopamine signal; activation, % (no concentration beside the values); 360,000 tested, 0.084% active; AID 624465, 2012; in the data active = activation above about 40%
Target sequence (P14416 whole entry, looked up): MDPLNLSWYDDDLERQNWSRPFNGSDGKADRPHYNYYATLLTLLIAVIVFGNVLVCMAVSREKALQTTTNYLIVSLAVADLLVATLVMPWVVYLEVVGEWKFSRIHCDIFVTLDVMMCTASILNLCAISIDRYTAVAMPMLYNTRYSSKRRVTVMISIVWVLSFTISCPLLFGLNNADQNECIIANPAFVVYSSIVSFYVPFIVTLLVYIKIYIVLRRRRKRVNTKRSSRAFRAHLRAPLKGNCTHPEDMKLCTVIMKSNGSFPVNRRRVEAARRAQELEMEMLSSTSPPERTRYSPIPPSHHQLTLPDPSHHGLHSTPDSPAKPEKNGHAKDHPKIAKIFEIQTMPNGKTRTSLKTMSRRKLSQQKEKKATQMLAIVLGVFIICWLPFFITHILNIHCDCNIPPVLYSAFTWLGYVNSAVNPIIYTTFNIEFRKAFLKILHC
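DiscoveRx PathHunter D2 beta-arrestin cells (2,100/well) attached overnight, then compound-stimulated 90 min at 37 C in HBSS/10 mM HEPES/0.1% Tween-20 buffer; beta-galactosidase complementation read by luminescence after 1 h at ambient temperature. Dopamine 57 uM final (EC100) as control.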
D2 ag-2 = HTS Assay for Allosteric Agonists of the Human D2 Dopamine Receptor: Primary Screen for Agonists | D(2) dopamine receptor (Homo sapiens), P14416 | HEK293 T-REx D2 cells, calcium flux agonist mode | activation, % at 2 µM | 340,000 tested, 0.53% active | AID 485358, 2010;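 active = activation over 3 SD above normal in the single-dose calcium agonist read, cut at about 30% in these data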
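Tetracycline-induced HEK293 T-REx cells with force-coupled D2 receptor, plated overnight at 30 C, loaded with no-wash calcium dye. After a 10 s baseline, compound was pin-added and calcium flux read kinetically for 180 s; calcium rises flagged agonists.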
LDHA inh = qHTS assay for inhibitors of human lactate dehydrogenase; purified LDHA, NADH/diaphorase-resazurin fluorescence; stronger effect = lower value; L-lactate dehydrogenase A chain (Homo sapiens), P00338; activity change, % (values are at about 110 or 230 µM); 480,000 tested, 0.15% active; in the data active = activity change below about -30%
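Remaining NADH was detected by diaphorase (0.133 mg/mL) converting 37 µM resazurin to fluorescent resorufin, read at 0 and 20 minutes. The preceding 5-minute room-temperature reaction used 2 nM LDHA, 0.2 mM sodium pyruvate and 0.06 mM NADH at pH 7.4.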
D2 antag = HTS Assay for Allosteric Antagonists of the Human D2 Dopamine Receptor: Primary Screen for Antagonists. D(2) dopamine receptor (Homo sapiens), P14416. HEK293 TREx D2 cells, calcium flux, dopamine EC80. inhibition, % at 10 µM. 340,000 tested, 2% active; in the data active = inhibition above about 30%; inactive = below that, where a call was filed
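Calcium flux kinetic readout in an inducible HEK293 TREx D2 line plated overnight at 30 C. After 180 s compound exposure, an EC80 dopamine challenge follows with another 180 s kinetic read to detect antagonism.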
D2 PAM-1 = Beta-Arrestin HTS for Positive Allosteric Modulators of the Human D2 Dopamine Receptor: Potentiators; D(2) dopamine receptor (Homo sapiens), P14416; DiscoveRx D2 beta-arrestin cells, luminescence, 90 min; 100% = 57 uM dopamine signal; potentiation, % (no concentration beside the values); 360,000 tested, 0.23% active; AID 624464, 2012; in the data active = potentiation above about 50%
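PathHunter beta-arrestin assay in DiscoveRx D2 cells. Compounds were added with an EC20 of dopamine (50 nM final) for 90 min at 37 deg C. Luminescence was read 1 h after detection reagent, with 57 uM dopamine as the EC100 control.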
D2 PAM-2 = HTS Assay for Positive Allosteric Modulators of the Human D2 Dopamine Receptor: Primary Screen for Potentiators; 340,000 tested, 0.34% active; HEK293 T-REx D2, calcium flux, EC20 dopamine potentiation; D(2) dopamine receptor (Homo sapiens), P14416; potentiation, % at 10 µM;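 active = potentiation over 3 SD above the plate norm, cut at about 30% in these data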
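Using a no-wash calcium dye in inducible, force-coupled HEK293 Trex cells expressing D2, we tracked fluorescence each second for 180 s after compound, then for 180 s after EC20 dopamine to detect augmented signalling.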
Each line names hits and unclear results; the compound was inactive in the other large screens; ! = not active in a repeat.

Cc1cccc(NC(=O)COc2cccc(/C=N/O)c2)c1C	none (no result: D2 ag-1, D2 ag-2, D2 antag, D2 PAM-1, D2 PAM-2)
Cc1cccc(C)c1NC(=O)C(c1cccs1)N(Cc1ccco1)C(=O)Cn1nnc2ccccc21 (stereo not given)	D2 PAM-2 35.2
Cn1c(=O)c2c(SCC(=O)N3CCCc4ccccc43)nc(C3CC3)nc2n(C)c1=O	D2 antag 35
CCOC(=O)C1(Cc2ccccc2)CCN(Cc2cn(CC(=O)OC)c3ccccc23)CC1	none
COc1ccc(N2CCN(CCCn3c(=S)[nH]c4ncccc4c3=O)CC2)cc1	none
Fc1cccc(C=Nc2cccc3c(N=Cc4cccc(F)c4)cccc23)c1	none (no result: D2 ag-1, D2 ag-2, D2 antag, D2 PAM-1, D2 PAM-2)
Cc1ccc(S(=O)(=O)N2CCN(C(=O)CCc3ncc(-c4ccccc4F)o3)CC2)c(C)c1	none (no result: D2 ag-1, D2 ag-2, D2 antag, D2 PAM-1, D2 PAM-2)
Cc1ccnn1CC(=O)N/N=C/c1cn[nH]c1-c1ccccc1	D2 antag 44
CCCCNC(=S)NCc1ccc2[nH]c(C)cc2c1	D2 antag 30
CC[N+]1(C)CC2CCC(C)(C1)C2(C)C (stereo not given)	LDHA inh -31!
Cc1ccc(OCC(=O)Nc2ccc(O)c(-c3nc4ccccc4o3)c2)cc1	D2 PAM-2 32
CNC(=O)NC(=O)COC(=O)c1csc(NCc2ccccc2)n1	none (no result: D2 ag-1, D2 ag-2, D2 antag, D2 PAM-1, D2 PAM-2)
CN(C)S(=O)(=O)c1cccc(-n2sc3ccccc3c2=O)c1	LDHA inh -43
Cc1ccc(SCc2ccc(C(=O)Nc3c(C)cccc3C(C)C)cc2)cc1	none (no result: D2 ag-1, D2 ag-2, D2 antag, D2 PAM-1, D2 PAM-2)
C=CCNc1nc(N)c([N+](=O)[O-])c(NCc2ccccc2)n1	none
O/N=C/c1cccc(Oc2ccccc2)c1	none (no result: D2 ag-1, D2 ag-2, D2 antag, D2 PAM-1, D2 PAM-2)
O=S(=O)(c1ccc(SCCOc2cccc(Br)c2)nc1)N1CCCC1	D2 antag 42
CC1CC1C(=O)NCCC(=O)Nc1ccc(C#N)cc1 (stereo not given)	none (no result: D2 ag-1, D2 ag-2, D2 antag, D2 PAM-1, D2 PAM-2)
CCCCn1nnc(NC(=O)c2ccc(-c3ccccc3[N+](=O)[O-])o2)n1	D2 antag 52
CCN(CC)C(=O)COc1cc(O)c2c(=O)cc(-c3ccccc3)oc2c1	none (no result: D2 ag-1, D2 ag-2, D2 antag, D2 PAM-1, D2 PAM-2)
O=c1[nH]c2ccccc2n1CCCN1CCCCC1	none
CCC(CC)CC1CN2CCc3cc(OC)c(OC)cc3C2CC1(O)CC (stereo not given)	none (no result: D2 ag-2, D2 antag, D2 PAM-2)
COc1cc2ccnc(Cc3cccc(OC)c3OC)c2cc1OC	D2 PAM-1 55
CC1CC(C)CN(C(=O)C(NS(=O)(=O)c2ccc3c(c2)oc(=O)n3C)C(C)C)C1 (stereo not given)	none
COc1cccc(/C=N/NC(=O)c2cc3c(OC)ccc(OC)c3[nH]2)c1O	D2 PAM-1 52
Cc1cc(C)cc(NS(=O)(=O)c2cc(Br)cnc2N)c1	D2 antag 32
COc1ccccc1NC(=O)c1cc(=O)c2cc(C)c(C)cc2o1	none (no result: D2 ag-1, D2 ag-2, D2 antag, D2 PAM-1, D2 PAM-2)
COc1ccccc1-c1ccc(/C=C2\C=CC(=O)O2)o1	D2 ag-2 66.3
CCOc1ccccc1N1CCN(C(=O)c2cc3c(s2)CCC3)CC1	D2 antag 35
CCOC(=O)c1cc(C)nc(SC)c1C#N	D2 antag 31
COc1cc(OC)cc(C(=O)NC(=S)N2CCCCC2c2cccnc2)c1 (stereo not given)	D2 antag 41
COc1ccc(OCCSc2ccc(S(=O)(=O)N3CCCC3)cn2)cc1	none
Cn1c(=O)c2nc(Cl)n(Cc3ccccc3)c2n(C)c1=O	none (no result: D2 ag-1, D2 ag-2, D2 antag, D2 PAM-1, D2 PAM-2)
O=c1c2ccccc2sn1-c1cccc(Cl)c1	none (no result: D2 ag-2, D2 antag, D2 PAM-2)
